{"source": "PubChem BioAssay AID1851", "about": "(National Center for Advancing Translational Sciences (NCATS), 2009)", "note": "Several values for one entry are separate records, joined by “and”; a condition that tells them apart may be missing. Equal entries are not always repeated. Hit rate of the full screen: of about 16,000 compounds, about 4,000 (25%) were called active. Roughly 26% stayed inconclusive and do not appear here. Calls follow the shape of the dose curve; as a rule, active = well fitted curve in the direction sought with a large enough effect; inconclusive = small, poorly fitted or top-dose-only effect, or effect the other way; inactive = no such curve, though single readings can be large or run the other way. Not all results are given here. % is scaled to controls: 0 for no effect and ±100 for the full control effect.", "data": [{"biological_target": "Cytochrome P450 2C9 (Homo sapiens) (UniProt P11712)", "sequence (P11712 whole entry, looked up)": "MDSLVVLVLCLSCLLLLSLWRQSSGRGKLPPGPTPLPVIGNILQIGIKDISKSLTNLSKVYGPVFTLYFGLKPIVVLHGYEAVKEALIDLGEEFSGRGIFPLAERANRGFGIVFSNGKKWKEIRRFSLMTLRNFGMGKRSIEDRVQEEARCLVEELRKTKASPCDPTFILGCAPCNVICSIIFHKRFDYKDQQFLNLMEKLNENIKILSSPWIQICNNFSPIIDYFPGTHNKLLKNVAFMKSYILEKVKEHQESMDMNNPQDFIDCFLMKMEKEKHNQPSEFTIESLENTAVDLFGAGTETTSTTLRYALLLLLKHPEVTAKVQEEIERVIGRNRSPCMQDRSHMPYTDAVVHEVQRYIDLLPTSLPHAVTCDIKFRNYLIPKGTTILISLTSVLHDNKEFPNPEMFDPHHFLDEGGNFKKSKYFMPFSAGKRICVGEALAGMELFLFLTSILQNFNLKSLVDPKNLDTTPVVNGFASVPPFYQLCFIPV", "assay": "Cytochrome panel assay with activity outcomes", "conditions": "recombinant CYP, pro-luciferin dealkylation, luminescence, p450-cyp2c9; series mostly up to 57.1 µM", "values": [{"smiles": "O=c1c(-c2ccc(Cl)cc2)nc2cnc(N3CCNCC3)nc2n1Cc1cccs1", "AC50": "20 µM (active)"}, {"smiles": "CCN1CCCC1CNC(=O)CSCc1nc(-c2ccccc2C)oc1C", "note": "(stereo not given)", "AC50": "inactive"}, {"smiles": "CN1CCN(S(=O)(=O)c2ccc3[nH]cc(C(=O)O)c(=O)c3c2)CC1", "AC50": "inactive"}, {"smiles": "CCOc1ccc(N2CC(C(=O)NCc3cccc(C)c3)CC2=O)cc1", "note": "(stereo not given)", "AC50": "12.6 µM (active)"}, {"smiles": "COC(=O)N1CCC2(CC1)CCN(c1cccc(-c3ccccc3)c1)CC2", "AC50": "inactive"}, {"smiles": "CN(CCO)c1nc(N)c2c(N)nc3c(c2c1C#N)CC(=O)N3C1CCCC1", "AC50": "1.41 µM (active)"}, {"smiles": "O=C(c1ccc(CN2CCc3ccccc3C2)cc1)N1CCc2ccccc2C1", "AC50": "inactive"}, {"smiles": "Cc1ccc2cc(C)c3nnc(SCC(=O)NCc4ccco4)n3c2c1", "AC50": "15.8 µM (active)"}, {"smiles": "O=C(Cn1c(C(F)(F)F)nc2ccccc21)c1ccccc1", "AC50": "10 µM (active)"}, {"smiles": "CN[C@@H]1[C@H](O[C@@H]2O[C@H](CO)[C@@H](N)[C@H](O)[C@@H]2O)O[C@H]2C[C@@H](N)[C@@H](O[C@H]3[C@@H](O)[C@H](O)[C@H](N)C[C@@H]3N)O[C@H]2[C@H]1O", "activity, negative = inhibition": "-2.58% [at 25.6 µM] (inactive)"}, {"smiles": "CCOC(=O)c1cc(CC)sc1NC(=O)C(c1ccccc1)c1ccccc1", "AC50": "6.31 µM (active)"}, {"smiles": "CCCc1c(-c2ccc(O)cc2)nn(-c2ccc(O)cc2)c1-c1ccc(O)cc1", "AC50": "inactive"}, {"smiles": "N[C@@](CC(=O)O)(Cc1ccccc1)C(=O)O", "activity, negative = inhibition": "-1.82% [at 11.4 µM] (inactive)"}, {"smiles": "CCC/C=C(\\CCC)C(NC(=O)c1ccc(C(F)(F)F)cc1)c1ccc(C(F)(F)F)cc1", "note": "(stereo not given)", "AC50": "inactive"}, {"smiles": "CCCC(=O)NNC(=O)Nc1ccccc1", "AC50": "inactive"}, {"smiles": "O=C(O)[C@@H]1CCCN1", "activity, negative = inhibition": "1.2% [at 11.4 µM] (inactive)"}, {"smiles": "C[C@H](N)C(=O)O", "AC50": "inactive"}, {"smiles": "N#CC1=C(N)OC2=C(C(=O)CCC2)C12CCC1(CC2)OCCO1", "AC50": "inactive"}, {"smiles": "O=C1CC(SC(=Nc2ccccc2)Nc2ccccc2)C(=O)N1c1cccc(Cl)c1", "note": "(stereo not given)", "AC50": "3.55 µM (active)"}, {"smiles": "O=c1oc2cc(N=Cc3ccc4c(c3)OCO4)ccc2c2ccccc12", "activity, negative = inhibition": "-21.1% [at 11.4 µM] (inactive)"}, {"smiles": "CC(C)C(=O)NCCn1ccc2ccccc21", "AC50": "inactive"}, {"smiles": "CC(=O)Oc1cc(C(F)(F)F)ccc1C(=O)O", "AC50": "inactive"}, {"smiles": "N#CCCn1c(=O)c(-c2ccccc2)nc2cnc(OCc3ccccc3)nc21", "AC50": "12.6 µM (active)"}, {"smiles": "COc1ccccc1NC(=O)Nc1nnc(-c2ccco2)s1", "AC50": "inactive"}, {"smiles": "COc1ccc(S(=O)(=O)NNC(=O)C2Cc3c(ccc4ccccc34)O2)cc1", "note": "(stereo not given)", "AC50": "7.94 µM (active)"}, {"smiles": "C/C(=N\\NC(=O)c1ccncc1)c1ccc2ccccc2c1O", "AC50": "0.1 µM (active)"}, {"smiles": "Cc1cc(C)c(C(N)=O)c(NC(=O)Nc2ccccc2)n1", "AC50": "inactive"}, {"smiles": "COC(=O)c1sccc1-c1ccc(C(=O)Nc2cccnc2)o1", "AC50": "5.01 µM (active)"}, {"smiles": "CCCn1cnc2c1c(=O)n(CCCCC(C)=O)c(=O)n2C", "AC50": "inactive"}, {"smiles": "O=S(=O)(/N=C(/Nc1ccc(F)cc1F)c1ccc(Cl)cc1)c1ccccc1", "AC50": "inactive"}, {"smiles": "Clc1ccccc1-c1nc(N/N=C/c2cccnc2)c2ccccc2n1", "AC50": "2.24 µM (active)"}, {"smiles": "N#Cc1c(-n2ccnc2)cccc1-n1ccnc1", "AC50": "0.562 µM (active)"}, {"smiles": "NC1CCN(c2cccc(Cl)n2)CC1", "AC50": "inactive"}, {"smiles": "COc1ccc(NC(=O)N2CC[C@@]3(CCCN(S(C)(=O)=O)C3)C2)cc1", "AC50": "inactive"}, {"smiles": "CN(C)Cc1ccccc1-c1ccc2ncnc(N3CCOCC3)c2c1", "activity, negative = inhibition": "8.68% [at 2.29 µM] (inactive)"}, {"smiles": "COC(=O)N1CCC2(CCN(C(=O)Nc3ccc(OC)cc3)CC2)CC1", "AC50": "inactive"}, {"smiles": "CCOC(=O)c1sc(NS(=O)(=O)c2ccccc2)nc1C", "AC50": "1 µM (active)"}, {"smiles": "CCCCC(=O)NNC(=S)NC(=O)c1cccc([N+](=O)[O-])c1", "AC50": "10 µM (active)"}, {"smiles": "CN(C)CC[C@H](c1ccc(Cl)cc1)c1ccccn1", "AC50": "inactive"}, {"smiles": "Cc1nc2c([nH]1)c(=O)n(C)c(=O)n2Cc1ccco1", "AC50": "inactive"}, {"smiles": "COc1ncc2nc(-c3cccc(C#N)c3)c(=O)n(CCC#N)c2n1", "AC50": "inactive"}, {"smiles": "Cc1cc(C)c(C#N)c(OCC(=O)c2ccc(Br)cc2)n1", "AC50": "10 µM (active)"}, {"smiles": "Cc1cc(NC(=O)CN2C(=O)NC(C)(c3ccc(OC(F)F)cc3)C2=O)no1", "note": "(stereo not given)", "AC50": "inactive"}, {"smiles": "COC(=O)[C@H]1C[C@@H]1[C@H](NC(=O)c1cccnc1)c1ccccc1", "AC50": "inactive"}, {"smiles": "Cc1nc2cnc(N3CCN(C)CC3)nc2n(C)c1=O", "AC50": "inactive"}, {"smiles": "C[N+](C)(C)CCOC(N)=O", "AC50": "inactive"}, {"smiles": "COC(=O)C1=C(C)NC(C)=C(C(=O)OCCSc2ccccc2)[C@@H]1C", "AC50": "3.16 µM (active)"}, {"smiles": "CSCC[C@@H]1NC(=O)C/C=C\\[C@@H](C)COC(=O)[C@@H](C)COC1=O", "activity, negative = inhibition": "14.5% [at 11.4 µM] (inactive)"}, {"smiles": "Cc1ncc([N+](=O)[O-])n1CC(C)O", "note": "(stereo not given)", "AC50": "inactive"}, {"smiles": "COc1ccc(CC(=O)Nc2ccc(-c3noc(-c4cccc(OC)c4)n3)cc2)cc1", "AC50": "inactive"}, {"smiles": "C[C@@]1(C(NC(=O)Cc2ccccc2)c2ccc(-c3ccccc3)cc2)C[C@H]1C1CCCCC1", "note": "(stereo not given in full)", "AC50": "inactive"}, {"smiles": "CCn1c(SCC(=O)Nc2sc3c(c2C#N)CCC(C(C)(C)C)C3)nnc1-c1ccco1", "note": "(stereo not given)", "AC50": "8.91 µM (active)"}, {"smiles": "CC1=CC(=O)N(c2cccc(C(F)(F)F)c2)C1c1ccc(Cl)cc1", "note": "(stereo not given)", "AC50": "12.6 µM (active)"}, {"smiles": "NCCCc1ccc2oc3ccccc3c2c1", "activity, negative = inhibition": "-10.6% [at 11.4 µM] (inactive)"}, {"smiles": "O=C1C[C@@H](O)[C@@H](O)[C@H]2[C@@H]3C(=O)N(C4CCCCC4)C(=O)[C@@H]3CC[C@H]12", "activity, negative = inhibition": "14.6% [at 11.4 µM] (inactive) and -0.457% [at 11.4 µM] (inactive) and -8.99% [at 11.4 µM] (inactive)"}, {"smiles": "COc1cc(/C=C2\\SC(=S)N(Nc3ccccc3)C2=O)cc(OC)c1OC", "AC50": "6.31 µM (active)"}, {"smiles": "COc1cccc(NC(=O)CSc2nc3c(c(-c4ccco4)c2C#N)CCCC3)c1", "AC50": "inactive"}, {"smiles": "O=C1C=C(c2cccs2)CC(c2cccs2)C1n1cnc([N+](=O)[O-])c1", "note": "(stereo not given)", "AC50": "14.1 µM (active)"}, {"smiles": "COc1ccccc1-c1nc(NC2CC2)c2ccccc2n1", "activity, negative = inhibition": "5.77% [at 2.29 µM] (inactive)"}, {"smiles": "N#Cc1c(-c2ccc(Cl)cc2)nc2n(c1=O)CCCS2", "AC50": "12.6 µM (active)"}, {"smiles": "N#C/C(=C\\c1ccc(O)c(O)c1)C(=O)NCCc1ccccc1", "AC50": "inactive"}, {"smiles": "Oc1c(Br)cc(CN(Cc2cc(Br)c(O)c(Br)c2)C2CCCCC2)cc1Br", "AC50": "2.51 µM (active)"}, {"smiles": "COc1ccc(O[C@H]2C=C[C@@H](c3ccccc3)O[C@H]2COC(=O)CC/C(C)=N\\O[C@@H](C)CN2CCCCc3nc(C)c(C)cc32)cc1", "activity, negative = inhibition": "-28.1% [at 11.4 µM] (inactive)"}, {"smiles": "COc1ccc2nc(NC(=O)C3CCN(S(=O)(=O)c4cccc5nsnc45)CC3)sc2c1", "AC50": "inactive"}, {"smiles": "CCOc1c2ccc(C(=O)NCc3ccc4c(c3)OCO4)cc2nn1CC", "AC50": "14.1 µM (active)"}, {"smiles": "COC(=O)Nc1ccc2[nH]cc(CCNC(C)=O)c2c1", "AC50": "inactive"}, {"smiles": "O=C(NCC1CCCO1)/C(=C\\c1ccco1)NC(=O)c1ccccc1", "note": "(stereo not given)", "AC50": "inactive"}, {"smiles": "CO[C@H]1C=CO[C@]2(C)Oc3c(C)c(O)c4c(O)c(c5c(c4c3C2=O)NC2(CCN(CC(C)C)CC2)N=5)=NC(=O)C(C)=CC=C[C@@H](C)[C@@H](O)[C@@H](C)[C@@H](O)[C@@H](C)[C@@H](OC(C)=O)[C@@H]1C", "AC50": "inactive"}, {"smiles": "COc1ccc(C(CNC(=O)c2cc(=O)[nH]c3ccccc23)N2CCCC2)cc1", "note": "(stereo not given)", "AC50": "inactive"}, {"smiles": "O=C1CC[C@H](NC(=O)c2ccccc2)C(=O)N1", "activity, negative = inhibition": "5.14% [at 11.4 µM] (inactive)"}, {"smiles": "Cc1nc2ncnn2c(C)c1CCC(=O)NCc1ccccc1", "AC50": "inactive"}, {"smiles": "O=C(O)c1c[nH]c2cc(OCc3ccccc3)ccc2c1=O", "activity, negative = inhibition": "-11.1% [at 11.4 µM] (inactive)"}, {"smiles": "CCOC(=O)Nc1ccc2c(c1)N(C(=O)CCN1CCN(C)CC1)c1ccccc1S2", "AC50": "inactive"}, {"smiles": "O=C(N/N=C\\c1ccc(-c2ccccc2[N+](=O)[O-])o1)C1COc2cc3ccccc3cc2O1", "note": "(stereo not given)", "AC50": "1 µM (active)"}, {"smiles": "O=C1c2ccccc2C(=O)N1CCCSc1ccccc1", "activity, negative = inhibition": "-22.7% [at 11.4 µM] (inactive)"}, {"smiles": "CC(/C=N\\NC(=O)Cn1c(C)nc2ccccc21)=C\\c1ccccc1", "AC50": "2.82 µM (active)"}, {"smiles": "O=C(O)c1ccc(C(=O)c2ccccc2)c(C(=O)O)c1", "activity, negative = inhibition": "21.8% [at 11.4 µM] (inactive)"}, {"smiles": "CCOC(=O)C1=C(C)NC2(O)c3ccccc3C(=O)C12O", "note": "(stereo not given)", "AC50": "inactive"}, {"smiles": "COc1cccc(C(CC(=O)Nc2cccc3ccccc23)NC(=O)c2ccccc2)c1", "note": "(stereo not given)", "AC50": "0.251 µM (active)"}, {"smiles": "Clc1cc2c(c(CSC3=NCN(CC4CC4)CN3)c1)OCOC2", "activity, negative = inhibition": "9.58% [at 11.4 µM] (inactive)"}, {"smiles": "Fc1ccc(Cn2c(SCc3ccc(F)c(F)c3)nnc2C(F)(F)F)cc1", "AC50": "15.8 µM (active)"}, {"smiles": "COc1ccccc1CNc1ncnc2ccc(-c3ccoc3)cc12", "activity, negative = inhibition": "-19.5% [at 2.29 µM] (inactive)"}, {"smiles": "COc1ccc(CNc2ccnc(-c3ccccc3C(F)(F)F)n2)c(OC)c1", "activity, negative = inhibition": "3.78% [at 2.29 µM] (inactive)"}, {"smiles": "O=C(NC12CC3CC(CC(C3)C1)C2)c1ccc(COc2ccc(Cl)cc2[N+](=O)[O-])o1", "AC50": "7.94 µM (active)"}, {"smiles": "Fc1cc2nc(-c3ccncc3)[nH]c2cc1F", "AC50": "7.94 µM (active)"}, {"smiles": "CC(=O)NNC(=O)CCC(=O)Nc1ccccc1", "AC50": "inactive"}, {"smiles": "NC(=O)OCC(COC(N)=O)c1ccccc1", "AC50": "inactive"}, {"smiles": "O=S(=O)(c1ccccc1)N1CCC2(CC1)CN(c1ccccn1)C2", "AC50": "inactive"}, {"smiles": "CN1CCN(C2=Nc3ccccc3Oc3ccc(Cl)cc32)CC1", "AC50": "inactive"}, {"smiles": "C[N+]1(NCC[N@@+]2(C)CCc3ccccc3C2)CCCCC1", "activity, negative = inhibition": "5.5% [at 11.4 µM] (inactive)"}]}]}
